Experimental data as given in PubChem BioAssay (Tox21).
Inconclusive results are not listed. Activity calls are given as the source filed them. Unless noted, the call rests on the fitted dose curve; in most records, active means well fitted curve in the direction sought with a large enough effect in the repeat runs; inconclusive means weak or mixed curves; inactive means no such curve, though single readings can be large; an effect the other way counts as inactive or inconclusive.

Legend:
[1] = target: Aryl hydrocarbon receptor (Homo sapiens) (UniProt P35869); experiment: qHTS assay to identify small molecule that activate the aryl hydrocarbon receptor (AhR) signaling pathway (AID 743085);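 further: HG2L7.5c1 human HepG2 liver cells with stably integrated DRE-driven firefly reporter; series mostly up to about 70 µM; nearly all actives have a fitted effect of over 15% in size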
Chain of Aryl hydrocarbon receptor (Homo sapiens) (P35869 whole entry, looked up): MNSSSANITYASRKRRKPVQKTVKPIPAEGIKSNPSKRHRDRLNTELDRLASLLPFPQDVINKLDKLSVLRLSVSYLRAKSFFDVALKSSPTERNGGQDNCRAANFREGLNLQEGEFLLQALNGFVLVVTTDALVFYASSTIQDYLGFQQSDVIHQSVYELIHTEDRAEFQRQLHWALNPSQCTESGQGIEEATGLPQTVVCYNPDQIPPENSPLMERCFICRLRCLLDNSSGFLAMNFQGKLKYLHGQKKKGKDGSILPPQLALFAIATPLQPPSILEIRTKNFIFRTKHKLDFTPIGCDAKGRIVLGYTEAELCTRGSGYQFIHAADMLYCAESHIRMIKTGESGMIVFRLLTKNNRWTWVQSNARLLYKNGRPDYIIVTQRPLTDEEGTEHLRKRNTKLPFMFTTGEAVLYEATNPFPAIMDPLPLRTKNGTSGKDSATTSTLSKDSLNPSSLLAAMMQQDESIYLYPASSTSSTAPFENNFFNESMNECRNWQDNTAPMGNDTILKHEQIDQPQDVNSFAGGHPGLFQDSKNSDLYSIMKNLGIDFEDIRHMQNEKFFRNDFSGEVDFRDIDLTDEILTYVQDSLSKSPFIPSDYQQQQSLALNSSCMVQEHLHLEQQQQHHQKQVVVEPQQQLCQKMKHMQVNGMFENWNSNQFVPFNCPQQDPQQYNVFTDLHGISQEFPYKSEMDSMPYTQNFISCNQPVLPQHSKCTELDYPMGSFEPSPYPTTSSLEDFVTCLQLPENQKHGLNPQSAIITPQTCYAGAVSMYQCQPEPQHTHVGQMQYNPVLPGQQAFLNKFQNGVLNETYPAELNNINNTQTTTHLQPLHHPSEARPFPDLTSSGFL
Procedure, shortened: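 Stably transfected human liver carcinoma cells (HG2L7.5c1; 20 DRE-firefly luciferase) were incubated 5 h, dosed, and kept 24 h at 37C. Agonism was scored from increased luciferase luminescence.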

[2] = qHTS assay to identify small molecule that activate the aryl hydrocarbon receptor (AhR) signaling pathway - cell viability counter screen (AID 743086);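 further: HepG2 liver cells carrying the AhR DRE luciferase reporter; series mostly up to about 70 µM; nearly all actives have a fitted effect of over 45% in size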
Procedure, shortened: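 HepG2-AhR-luc (HG2L7.5c1) cells, 4000/well, were preincubated 5 h at 37C, exposed to compound in qHTS format for 24 hr at 37C, then given CellTiter-Fluor for 30 min; viability was read as fluorescence in the reporter wells.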

[3] = target: Peroxisome proliferator-activated receptor gamma (Homo sapiens) (UniProt P37231); experiment: qHTS assay to identify small molecule agonists of the peroxisome proliferator-activated receptor gamma (PPARg) signaling pathway (AID 743094; active means well fitted activation curve with a large enough effect in the signal ratio in the repeat runs, not every such curve was filed as active; the % refers to the signal ratio)
Chain of Peroxisome proliferator-activated receptor gamma (Homo sapiens) (P37231 whole entry, looked up): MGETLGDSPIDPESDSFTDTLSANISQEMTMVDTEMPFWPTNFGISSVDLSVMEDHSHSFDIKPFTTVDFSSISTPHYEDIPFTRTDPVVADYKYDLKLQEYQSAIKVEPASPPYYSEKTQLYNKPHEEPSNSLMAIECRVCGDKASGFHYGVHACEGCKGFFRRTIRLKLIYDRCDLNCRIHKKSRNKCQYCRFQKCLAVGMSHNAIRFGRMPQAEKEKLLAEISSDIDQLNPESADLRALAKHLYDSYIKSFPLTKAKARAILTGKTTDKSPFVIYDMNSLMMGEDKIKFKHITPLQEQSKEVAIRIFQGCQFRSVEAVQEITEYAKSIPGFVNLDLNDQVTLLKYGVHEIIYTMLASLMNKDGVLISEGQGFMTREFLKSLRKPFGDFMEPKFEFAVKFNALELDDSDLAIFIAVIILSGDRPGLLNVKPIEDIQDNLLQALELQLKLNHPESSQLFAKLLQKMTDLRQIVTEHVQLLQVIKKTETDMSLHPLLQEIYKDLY
Procedure, shortened: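 GeneBLAzer PPARg UAS-bla HEK293H cells carrying a stably integrated beta-lactamase reporter were pre-incubated 5 h at 37C, then exposed to compounds in DMSO for 17 h at 37C; LiveBLAzer B/G FRET substrate was added for 1 h at room temperature and fluorescence read.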

[4] = target: Peroxisome proliferator-activated receptor gamma (Homo sapiens) (UniProt P37231); experiment: qHTS assay to identify small molecule antagonists of the peroxisome proliferator-activated receptor gamma (PPARg) signaling pathway (AID 743191; calls by dose curve; further: series mostly up to about 63 µM; nearly all actives have a fitted effect of over 30% in size)
Procedure, shortened: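 GeneBLAzer PPARg UAS-bla HEK293H cells carrying a UAS-driven beta-lactamase reporter were plated at 3000 cells/well, preincubated 5 h at 37C, then given compound for 17 h at 37C; LiveBLAzer B/G FRET substrate was read after 1 h at room temperature.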

[5] = qHTS assay to identify small molecule antagonists of the peroxisome proliferator-activated receptor gamma (PPARg) signaling pathway - cell viability counter screen (AID 743194); conditions: Potency: co-treated with 50 nM rosiglitazone; further: nearly all actives have a fitted effect of over 55% in size
Procedure, shortened: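 PPARg-UAS-bla HEK293H cells were plated, rested 5 h at 37 C, then treated with compounds plus rosiglitazone (50 nM final) for 17 h at 37 C; viability was then read by CellTiter-Glo luminescence after 30 min at room temperature.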

[6] = qHTS assay for small molecule agonists of the antioxidant response element (ARE) signaling pathway (AID 743202; active means well fitted activation curve with a large enough effect in the signal ratio in the repeat runs, not every such curve was filed as active; the % refers to the signal ratio)
Procedure, shortened: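 Compounds delivered in DMSO to ARE-bla HepG2 cells (2,000 cells/well, pre-incubated 5 h) and left 16 h at 37 C. LiveBLAzer B/G FRET substrate then added for 2 h at RT before fluorescence reading.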

[7] = qHTS assay for small molecule agonists of the antioxidant response element (ARE) signaling pathway - cell viability counter screen (AID 743203; calls by dose curve; further: nearly all actives have a fitted effect of over 55% in size)
Procedure, shortened: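 CellSensor ARE-bla HepG2 cells, 2,000 per well, rested 5 hrs at 37C/5% CO2, then exposed to compound in DMSO for 16 hrs; viability read as CellTiter-Glo luminescence after 30 min at room temperature, in the reporter wells.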

[8] = qHTS assay for small molecule activators of the heat shock response signaling pathway (AID 743210; active means well fitted activation curve with a large enough effect in the signal ratio in the repeat runs, with a control signal flat, not every such curve was filed as active; the % refers to the signal ratio;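 further: HeLa cells with beta-lactamase reporter driven by heat shock elements; series mostly up to about 63 µM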)
Procedure, shortened: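 Reporter gene assay: HeLa cells stably bearing an HSE-bla construct, compound treatment 5 h at 37 C, LiveBLAzer substrate 2.5 h at RT, fluorescence intensity.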

[9] = target: Peroxisome proliferator-activated receptor delta (Homo sapiens) (UniProt Q03181); experiment: qHTS assay to identify small molecule agonists of the peroxisome proliferator-activated receptor delta (PPARd) signaling pathway (AID 743212; calls by dose curve)
Chain of Peroxisome proliferator-activated receptor delta (Homo sapiens) (Q03181 whole entry, looked up): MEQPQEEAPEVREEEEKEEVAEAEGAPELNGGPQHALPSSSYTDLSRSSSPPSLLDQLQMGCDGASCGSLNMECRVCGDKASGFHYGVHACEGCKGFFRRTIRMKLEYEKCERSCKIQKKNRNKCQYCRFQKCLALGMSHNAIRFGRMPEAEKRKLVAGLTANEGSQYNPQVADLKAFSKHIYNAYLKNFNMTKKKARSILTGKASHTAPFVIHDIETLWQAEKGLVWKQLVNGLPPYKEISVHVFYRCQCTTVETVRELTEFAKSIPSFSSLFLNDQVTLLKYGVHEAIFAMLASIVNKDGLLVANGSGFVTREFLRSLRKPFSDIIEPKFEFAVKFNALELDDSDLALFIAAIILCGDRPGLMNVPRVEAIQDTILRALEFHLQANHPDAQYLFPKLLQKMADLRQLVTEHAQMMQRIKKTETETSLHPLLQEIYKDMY
Procedure, shortened: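 A PPARd-bla HEK293H line with beta-lactamase under an Upstream Activator Sequence is treated with compounds at 37 C. Substrate loading for 2 h at room temperature precedes the fluorescence measurement.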

[10] = qHTS assay to identify small molecule antagonists of the peroxisome proliferator-activated receptor delta (PPARd) signaling pathway - cell viability counter screen (AID 743213); further: nearly all actives have a fitted effect of over 50% in size
Procedure, shortened: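 Same-well viability: cells pre-incubated 5 h, dosed with compound plus 300 nM L165041, kept 17 h at 37 C, FRET substrate 2 h RT, then CellTiter-Glo 30 min RT and luminescence.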

[11] = target: Bile acid receptor (Homo sapiens) (UniProt Q96RI1); experiment: qHTS assay to identify small molecule antagonists of the farnesoid-X-receptor (FXR) signaling pathway (AID 743217; active means well fitted inhibition curve with a large enough effect in the signal ratio in the repeat runs, not every such curve was filed as active; the % refers to the signal ratio)
Chain of Bile acid receptor (Homo sapiens) (Q96RI1 whole entry, looked up): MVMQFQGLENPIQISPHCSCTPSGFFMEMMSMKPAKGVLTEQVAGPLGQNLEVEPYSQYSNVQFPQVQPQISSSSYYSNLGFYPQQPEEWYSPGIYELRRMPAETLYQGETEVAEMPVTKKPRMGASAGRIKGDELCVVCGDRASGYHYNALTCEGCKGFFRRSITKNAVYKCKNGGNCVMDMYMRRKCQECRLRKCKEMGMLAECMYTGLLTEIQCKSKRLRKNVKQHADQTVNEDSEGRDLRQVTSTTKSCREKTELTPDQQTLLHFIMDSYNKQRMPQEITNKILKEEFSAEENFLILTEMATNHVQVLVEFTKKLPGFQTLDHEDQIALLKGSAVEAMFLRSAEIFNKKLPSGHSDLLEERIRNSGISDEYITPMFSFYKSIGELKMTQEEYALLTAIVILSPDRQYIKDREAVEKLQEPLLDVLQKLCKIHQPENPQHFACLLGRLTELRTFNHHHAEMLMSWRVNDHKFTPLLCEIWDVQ
Procedure, shortened: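 FXR-UAS-bla HEK 293T cells pre-incubated 5 h at 37 °C, then exposed to compounds with chenodeoxycholic acid (50 uM final) for 16 h at 37 °C. Beta-lactamase reporter read by LiveBLAzer B/G FRET substrate fluorescence after 2 h at room temperature.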

[12] = qHTS assay to identify small molecule agonists of the farnesoid-X-receptor (FXR) signaling pathway - cell viability counter screen (AID 743218); further: nearly all actives have a fitted effect of over 45% in size
Procedure, shortened: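 FXR-UAS-bla HEK 293T cells, plated 5 h at 37 C, were exposed to compounds for 16 h at 37 C. CellTiter-Glo was then added to the same wells as the bla readout; luminescence read after 30 min at room temperature.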

[13] = target: Bile acid receptor (Homo sapiens) (UniProt Q96RI1); experiment: qHTS assay to identify small molecule agonists of the farnesoid-X-receptor (FXR) signaling pathway (AID 743220; active means well fitted activation curve with a large enough effect in the signal ratio in the repeat runs, not every such curve was filed as active; the % refers to the signal ratio)
Procedure, shortened: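 Beta-lactamase reporter under UAS control in GeneBLAzer FXR HEK 293T cells (5000/well) measured with LiveBLAzer FRET substrate after 2 h at room temperature. Compound exposure lasted 16 h at 37C.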

[14] = qHTS assay to identify small molecule antagonists of the farnesoid-X-receptor (FXR) signaling pathway - cell viability counter screen (AID 743221; active means well fitted cell-killing curve with a large enough effect in the repeat runs, not every such curve was filed as active; further: nearly all actives have a fitted effect of over 50% in size)
Procedure, shortened: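 Here viability was scored by luminescence after CellTiter-Glo addition to wells already read for beta-lactamase. Prior treatment: compound plus CDCA (50 uM final), 16 h, 37 C, HEK 293T FXR-bla cells.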

[15] = target: Vitamin D3 receptor (Homo sapiens) (UniProt P11473); experiment: qHTS assay to identify small molecule agonists of the vitamin D receptor (VDR) signaling pathway (AID 743222; calls by dose curve)
Chain of Vitamin D3 receptor (Homo sapiens) (P11473 whole entry, looked up): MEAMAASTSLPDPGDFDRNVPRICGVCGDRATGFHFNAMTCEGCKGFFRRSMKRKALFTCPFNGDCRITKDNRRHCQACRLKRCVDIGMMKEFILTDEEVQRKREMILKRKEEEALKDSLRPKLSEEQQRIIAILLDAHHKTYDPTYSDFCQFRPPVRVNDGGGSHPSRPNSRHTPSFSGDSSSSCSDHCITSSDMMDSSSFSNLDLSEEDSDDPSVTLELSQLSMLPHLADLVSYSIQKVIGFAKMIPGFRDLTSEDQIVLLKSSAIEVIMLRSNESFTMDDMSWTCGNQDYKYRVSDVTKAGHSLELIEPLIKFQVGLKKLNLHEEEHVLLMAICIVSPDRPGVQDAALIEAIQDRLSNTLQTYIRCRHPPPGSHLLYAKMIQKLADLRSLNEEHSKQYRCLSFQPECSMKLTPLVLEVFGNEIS
Procedure, shortened: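 VDR-bla cells were plated 4 h at 37C/5% CO2, then exposed to compounds in DMSO for 16 h. After LiveBLAzer B/G FRET substrate addition and 2 h at room temperature, beta-lactamase reporter fluorescence was read.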

[16] = target: Vitamin D3 receptor (Homo sapiens) (UniProt P11473); experiment: qHTS assay to identify small molecule antagonists of the vitamin D receptor (VDR) signaling pathway (AID 743223; active means well fitted inhibition curve with a large enough effect in the signal ratio in the repeat runs, not every such curve was filed as active; the % refers to the signal ratio)
Procedure, shortened: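 Inhibition of agonist-driven VDR signalling is scored in VDR-bla cells: 3 nM final 1alpha,25-dihydroxyvitamin D3 plus compound, 16 h at 37C, then beta-lactamase detection by FRET substrate fluorescence after 2 h.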

[17] = qHTS assay for small molecule activators of the heat shock response signaling pathway - cell viability counter screen (AID 743209); further: nearly all actives have a fitted effect of over 50% in size
Procedure, shortened: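 CellSensor HSE-bla HeLa cells, plated overnight at 37 C/5% CO2, were exposed to compounds in DMSO for 5 h at 37 C. Viability was then read in the same wells by CellTiter-Glo luminescence after 30 min at room temperature.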

[18] = qHTS assay to identify small molecule agonists of the peroxisome proliferator-activated receptor delta (PPARd) signaling pathway - cell viability counter screen (AID 743211); further: nearly all actives have a fitted effect of over 55% in size
Procedure, shortened: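 In the same wells used for beta-lactamase reporter measurement, cytotoxicity is scored by CellTiter-Glo. HEK293H PPARd-bla cells receive compound for 17 h at 37C following a 5 h settling period.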

[19] = target: Peroxisome proliferator-activated receptor delta (Homo sapiens) (UniProt Q03181); experiment: qHTS assay to identify small molecule antagonists of the peroxisome proliferator-activated receptor delta (PPARd) signaling pathway (AID 743215; active means well fitted inhibition curve with a large enough effect in the signal ratio in the repeat runs, not every such curve was filed as active; the % refers to the signal ratio;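 further: cells stimulated with agonist L165041 at 300 nM final during compound exposure; series mostly up to about 62 µM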)
Procedure, shortened: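 PPARd UAS-bla HEK293H cells were pre-incubated 5 h at 37 C, then given test compounds in DMSO plus agonist L165041 (300 nM final). After 17 h at 37 C, beta-lactamase FRET substrate was added; fluorescence read after 2 h at room temperature.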

[20] = qHTS assay to identify small molecule agonists of the vitamin D receptor (VDR) signaling pathway - cell viability counter screen (AID 743224); further: series mostly up to about 63 µM; nearly all actives have a fitted effect of over 50% in size
Procedure, shortened: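 VDR-bla cells were preincubated 4 h at 37C/5% CO2, then exposed to compounds for 16 h. After the 2 h room-temperature bla FRET read, CellTiter-Glo was added to the same wells and luminescence read after 30 min.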

Measured: Potency

CC(C)NCC(O)c1ccc([N+](=O)[O-])cc1 (configuration not stated)
not listed: [17] | [18] | [19] | [20]
inactive: all other assays above

BrCc1ccc(Br)cc1
inactive: all assays above

CCCCCCCC(=O)Cl
not listed: [15] | [16] | [19]
inactive: all other assays above

C=CCc1cc(OC)c2c(c1)OCO2
not listed: [11] | [13]
inactive: all other assays above

COC(=O)c1ccc(CBr)cc1
not listed: [11] | [13] | [20]
inactive: all other assays above

NCCOS(=O)(=O)O
not listed: [19]
inactive: all other assays above

O=S1(=O)OCCO1
not listed: [11]
inactive: all other assays above

CCOc1cc(OP(=S)(OC)OC)nc(CC)n1
not listed: [11] | [13] | [16] | [18]
inactive: all other assays above
